The results in this text go back to PubChem BioAssay (NCATS).

Values joined by “and” are separate entries in the source; they are usually repeats but may differ in a detail not shown here. Identical values can stand only once. Results filed as inconclusive are left out. Active and inactive are the calls of the source. Unless noted, the call rests on the fitted dose curve; in most records, active means well fitted curve in the direction sought with a large enough effect; inconclusive means small, poorly fitted or top-dose-only effect, or another doubt; inactive means no such curve, though single readings can be large; an effect the other way counts as inactive or inconclusive.

Assay [1] addresses Cytochrome P450 2D6 (Homo sapiens) (UniProt P10635). Description: Cytochrome P450 family 2 subfamily D member 6 (CYP2D6) small molecule antagonists: luciferase biochemical (cell-free) qHTS assay (AID 1645840; active means well fitted curve in the direction sought with a large enough effect in the repeat runs; an effect the other way counts as inactive or inconclusive; further: nearly all actives have a fitted effect of over 55% in size; further: potency means the concentration at half of the fitted maximal effect). In outline:
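P450-Glo CYP2D6 system: proluciferin substrate converted by enzyme to luciferin, read by luminescence proportional to activity. Enzyme-substrate mix with compound 10 min at room temperature, then NADPH regeneration 1 h before detection reagent.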

The target in assay [2] is Cytochrome P450 2C9 (Homo sapiens) (UniProt P11712). In words: Cytochrome P450 family 2 subfamily C member 9 (CYP2C9) small molecule antagonists: luciferase biochemical (cell-free) qHTS assay (AID 1645842; active means well fitted curve in the direction sought with a large enough effect in the repeat runs; an effect the other way counts as inactive or inconclusive; further: nearly all actives have a fitted effect of over 55% in size; further: potency means the concentration at half of the fitted maximal effect). The essentials: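 P450-Glo CYP2C9 system: proluciferin substrate with enzyme in mix containing 0.4% BSA, 10 min at room temperature, then NADPH regeneration solution added and incubated 1 h at 37C. Detection reagent stopped reaction; luminescence read after 20 min as RLU.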

Another assay concerns the target Papain (Carica papaya) (UniProt P00784). In words: Primary qHTS assay for inhibitors of the protease papain (AID 1645873).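 Further: papain turnover of Z-FR-AMC read as the AMC fluorescence gain over 10 min.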 Further: potency means the concentration at half of the fitted maximal effect.
The nature of assay [3]: Primary qHTS for inhibitors of nuclear receptor binding SET domain protein 2 (NSD2) in an isogenic RCH-ACV NSD2 p.E1099K mutant (9B) (AID 1645876). Further: nearly all actives have a fitted effect of over 70% in size. Further: potency means the concentration at half of the fitted maximal effect.
A short description of assay [4]: Primary qHTS for inhibitors of nuclear receptor binding SET domain protein 2 (NSD2) in an RCH-ACV wild type WT cells (2C) (AID 1645877). Further: nearly all actives have a fitted effect of over 70% in size. Further: potency means the concentration at half of the fitted maximal effect.
The target in assay [5] is N-terminal Xaa-Pro-Lys N-methyltransferase 1 (Homo sapiens) (UniProt Q9BV86). In words: Confirmatory qHTS for Inhibitors of N-terminal methyltransferase 1 (NTMT1): MTaseGlo Assay (AID 1645874). Further: potency means the concentration at half of the fitted maximal effect; nearly all actives have a fitted effect of over 65% in size. Particulars: NTMT1 enzyme, MTase-Glo SAH luminescence. The essentials:
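Enzyme mix (125 nM NTMT1, 100 uM SAM) + compound, 15 min RT; + 1 uM SPKRIA, 30 min RT, dark; MTase-Glo reagent 30 min, detection solution 30 min; luminescence. % inhibition vs no-enzyme/DMSO controls, 4-parameter Hill fit.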

The target in assay [6] is Rap guanine nucleotide exchange factor 3 (Homo sapiens) (UniProt O95398). In words: Confirmatory qHTS for antagonist of cAMP-regulated guanine nucleotide exchange factor 3 (EPAC1) (AID 1645880). Further: nearly all actives have a fitted effect of over 55% in size. In outline:
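Released BODIPY-GDP fluoresces less than Rap1-bound BODIPY-GDP; the signal is followed at 480/540 nm at 5-min intervals over 30 min, after 5 min at room temperature. Reactions contain 100 nM EPAC1, 250 nM RAP1B-BODIPY-GDP and 50 uM GDP; results are normalized to ATA and DMSO.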

Assay [7] shares this target. In words: Confirmatory qHTS for agonist of cAMP-regulated guanine nucleotide exchange factor 3 (EPAC1) (AID 1645881).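 Further: EPAC1 catalysed release of BODIPY-GDP from Rap1B seen as fluorescence loss; nearly all actives have a fitted effect of over 75% in size.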

Sequence of Papain (Carica papaya) (P00784 whole entry, looked up, the tested form may be a part): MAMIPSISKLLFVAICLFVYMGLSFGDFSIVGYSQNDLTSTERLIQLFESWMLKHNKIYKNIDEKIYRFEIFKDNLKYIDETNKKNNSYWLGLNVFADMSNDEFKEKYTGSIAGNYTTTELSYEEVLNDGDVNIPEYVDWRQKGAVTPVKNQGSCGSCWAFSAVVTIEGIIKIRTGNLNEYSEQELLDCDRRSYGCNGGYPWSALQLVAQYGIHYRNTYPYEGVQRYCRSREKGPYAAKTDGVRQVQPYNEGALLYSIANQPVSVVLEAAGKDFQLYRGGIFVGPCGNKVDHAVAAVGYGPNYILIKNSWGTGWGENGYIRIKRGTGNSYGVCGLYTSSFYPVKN
Sequence of Cytochrome P450 2D6 (Homo sapiens) (P10635 whole entry, looked up): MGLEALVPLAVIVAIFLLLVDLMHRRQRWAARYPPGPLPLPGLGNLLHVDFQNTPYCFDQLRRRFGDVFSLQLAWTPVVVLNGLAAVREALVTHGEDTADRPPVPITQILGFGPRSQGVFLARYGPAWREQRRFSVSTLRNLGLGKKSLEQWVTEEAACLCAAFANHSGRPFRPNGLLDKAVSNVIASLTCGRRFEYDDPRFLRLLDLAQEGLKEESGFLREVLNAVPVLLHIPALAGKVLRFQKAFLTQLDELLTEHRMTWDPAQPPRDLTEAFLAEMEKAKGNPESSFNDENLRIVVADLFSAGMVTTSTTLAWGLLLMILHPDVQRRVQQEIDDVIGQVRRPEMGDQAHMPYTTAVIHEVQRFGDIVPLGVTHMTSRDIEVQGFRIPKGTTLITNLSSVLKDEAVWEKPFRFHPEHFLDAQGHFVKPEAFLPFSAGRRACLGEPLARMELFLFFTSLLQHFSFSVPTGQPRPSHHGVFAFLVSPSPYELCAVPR
Sequence of Cytochrome P450 2C9 (Homo sapiens) (P11712 whole entry, looked up): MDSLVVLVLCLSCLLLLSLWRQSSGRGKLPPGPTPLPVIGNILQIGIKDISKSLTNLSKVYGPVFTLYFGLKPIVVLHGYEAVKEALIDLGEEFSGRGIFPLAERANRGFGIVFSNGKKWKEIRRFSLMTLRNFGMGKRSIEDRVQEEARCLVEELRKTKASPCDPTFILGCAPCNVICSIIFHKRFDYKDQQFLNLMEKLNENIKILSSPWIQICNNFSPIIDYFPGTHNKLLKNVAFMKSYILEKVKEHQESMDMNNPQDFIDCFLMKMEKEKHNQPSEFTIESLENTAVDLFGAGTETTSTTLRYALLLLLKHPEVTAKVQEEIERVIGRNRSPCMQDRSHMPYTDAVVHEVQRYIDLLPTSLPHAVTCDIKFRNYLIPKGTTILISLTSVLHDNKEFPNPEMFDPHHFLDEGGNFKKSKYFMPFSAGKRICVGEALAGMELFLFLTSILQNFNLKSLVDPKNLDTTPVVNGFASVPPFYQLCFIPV
Sequence of Rap guanine nucleotide exchange factor 3 (Homo sapiens) (O95398 whole entry, looked up): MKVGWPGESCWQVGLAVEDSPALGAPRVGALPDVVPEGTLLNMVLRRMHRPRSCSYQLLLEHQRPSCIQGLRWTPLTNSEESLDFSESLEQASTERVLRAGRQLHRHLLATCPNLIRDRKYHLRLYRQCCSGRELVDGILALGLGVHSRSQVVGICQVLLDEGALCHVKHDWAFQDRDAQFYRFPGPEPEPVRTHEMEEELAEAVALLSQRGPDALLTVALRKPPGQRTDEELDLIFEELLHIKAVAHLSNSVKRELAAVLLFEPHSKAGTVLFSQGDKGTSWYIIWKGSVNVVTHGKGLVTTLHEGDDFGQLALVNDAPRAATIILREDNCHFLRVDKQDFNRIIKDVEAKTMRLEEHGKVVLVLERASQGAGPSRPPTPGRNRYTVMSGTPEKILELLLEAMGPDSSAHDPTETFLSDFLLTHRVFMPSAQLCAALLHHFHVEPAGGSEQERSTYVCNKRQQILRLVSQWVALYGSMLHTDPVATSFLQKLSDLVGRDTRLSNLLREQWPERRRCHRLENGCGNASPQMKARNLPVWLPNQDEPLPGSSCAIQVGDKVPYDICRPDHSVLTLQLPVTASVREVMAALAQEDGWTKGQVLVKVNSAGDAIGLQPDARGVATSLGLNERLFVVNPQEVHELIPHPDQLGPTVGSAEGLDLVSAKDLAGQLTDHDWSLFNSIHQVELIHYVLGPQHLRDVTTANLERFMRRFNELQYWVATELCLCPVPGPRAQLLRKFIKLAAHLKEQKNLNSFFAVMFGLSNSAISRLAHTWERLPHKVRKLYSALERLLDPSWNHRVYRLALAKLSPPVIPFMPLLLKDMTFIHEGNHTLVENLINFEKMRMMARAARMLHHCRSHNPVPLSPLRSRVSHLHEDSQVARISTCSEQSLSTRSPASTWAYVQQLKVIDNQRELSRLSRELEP
Sequence of N-terminal Xaa-Pro-Lys N-methyltransferase 1 (Homo sapiens) (Q9BV86 whole entry, looked up): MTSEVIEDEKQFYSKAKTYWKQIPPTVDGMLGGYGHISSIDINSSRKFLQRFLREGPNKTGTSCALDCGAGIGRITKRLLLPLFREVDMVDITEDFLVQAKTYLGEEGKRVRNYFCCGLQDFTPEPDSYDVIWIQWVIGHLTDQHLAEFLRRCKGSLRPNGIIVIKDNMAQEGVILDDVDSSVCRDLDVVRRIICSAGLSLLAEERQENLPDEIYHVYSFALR

With `COC(=O)C1=C(C)NC(C)=C(C(=O)OC)C1c1cccc(NC(=O)NCCCN2CCC(c3cccc(OC)c3)CC2)c1`, the Potency in assay [1] is 4.25 µM (active); in assay [2], 1.69 µM (active); in assay [3], 4.59 µM (active); in assay [4], 4.59 µM (active). Moreover, in the assay with Papain (Carica papaya), the Potency result was “inactive”.

In the case of `CN(CCCOc1ccc(Cc2ccccc2)cc1)CCC(=O)O`, the Potency entry (in assay [1]; in assay [2]; with Papain (Carica papaya)) was “inactive” in each case.

Consider `O=C(CS)Nc1ccccc1`, for which the Potency in assay [2] was 4.9 µM (active). Further, the Potency result in assay [3] and in assay [4] was “inactive” in each case.

For `CN1[C@@H](CC(=O)c2ccccc2)CCC[C@H]1C[C@H](O)c1ccccc1`, the Potency entry with Papain (Carica papaya) was “inactive”.

Regarding `CCCCN(CC)c1nc(C)nc2c1c(C)cn2-c1c(C)cc(C)cc1C`, the Potency entry (in assay [1]; with Papain (Carica papaya); in assay [4]) was “inactive” in each case. Besides, the Potency in assay [2] was 12 µM (active).

On to `C=CCN1C(=O)C(CC(C)C)NC1=S` (stereo not given), for which the Potency in assay [2] is 23.9 µM (active).

As to `O=C(O)CNC(=O)C(CS)Cc1ccccc1` (stereo not given), in the assay with Papain (Carica papaya), the Potency result is “inactive”.

As to `N[C@@H](CC(=O)O)C(=O)O`, the Potency entry with Papain (Carica papaya) is “inactive”.

For `C#CC1(O)CC[C@H]2[C@@H]3CCC4=CCCC[C@@H]4[C@H]3CC[C@@]21C` (stereo not given in full), the Potency in assay [2] was 1.74 µM (active).

For `O=C(O)[C@H](CC(=O)N1C[C@H]2CCCC[C@H]2C1)Cc1ccccc1`, the Potency result in assay [1], in assay [2], in assay [3] and in assay [4] was “inactive” in each case.

Consider `Fc1ccc2[nH]c(CN3CCN(c4ccccn4)CC3)cc2c1`, for which the Potency is 5.35 µM (active) in assay [1] and 6.74 µM (active) in assay [2]. In addition, the Potency result with Papain (Carica papaya) was “inactive”.

On to `CCN(CC)CCCCNc1ncc2cc(-c3c(Cl)cccc3Cl)c(NC(=O)NC(C)(C)C)nc2n1`, for which the Potency in assay [2] was 19 µM (active); with Papain (Carica papaya), 28.2 µM (active); in assay [3] it was 1.45 µM (active); in assay [4], 3.65 µM (active).

Take `CO/N=C(\C(=O)N[C@@H]1C(=O)N2C(C(=O)O)=C(COC(C)=O)CS[C@H]12)c1csc(N)n1`: the Potency result (in assay [1]; in assay [2]; with Papain (Carica papaya)) was “inactive” in each case.

Turning to `COC(=O)Nc1nc2ccc(C(=O)C3CC3)cc2[nH]1`, the Potency entry in assay [1] and in assay [2] was “inactive” in each case. For the same compound, the Potency was 0.376 µM (active) in assay [3] and 0.266 µM (active) in assay [4].

As for `CN(C)c1ccc(C(=C2C=CC(=[N+](C)C)C=C2)c2ccccc2)cc1`, the Potency in assay [1] was 8.71 µM (active); in assay [3], 0.0944 µM (active); in assay [4], 0.188 µM (active).

`CN1C2CC(OC(=O)[C@H](CO)c3ccccc3)CC1C1OC12` (stereo not given in full): the Potency result with Papain (Carica papaya) was “inactive”.

`C#C[C@]1(O)CC[C@H]2[C@@H]3CCc4cc(O)ccc4[C@H]3CC[C@@]21C`: the Potency result in assay [1] is “inactive”. Besides, the Potency in assay [3] was 11.8 µM (active); in assay [4] it was 18.8 µM (active) and 10.5 µM (active).

Regarding `COc1cc(OC)cc(-c2cc3cnc(N)nc3nc2NC(=O)NC(C)(C)C)c1`, in the assay with Papain (Carica papaya), the Potency entry is “inactive”.

For `O=c1cc(-c2ccccc2)oc2ccccc12`, the Potency is 15.4 µM (active) in assay [2] and 50.1 µM (active) in assay [5].

`NC(=S)c1ccc[n+]([C@@H]2O[C@@H](COP(=O)([O-])OP(=O)(O)OC[C@H]3O[C@@H](n4cnc5c(N)ncnc54)[C@H](OP(=O)(O)O)[C@@H]3O)C(O)C2O)c1` (stereo not given in full): in the assay with Papain (Carica papaya), the Potency entry is “inactive”.

Take `CCCSc1ccc2nc(NC(=O)OC)[nH]c2c1`: the Potency entry in assay [1] and in assay [2] was “inactive” in each case. Also, the Potency in assay [3] is 0.422 µM (active); in assay [4] it was 0.266 µM (active).

With `Nc1ccc([N+](=O)[O-])cc1O`, the Potency in assay [2] was 39.9 µM (active); in assay [3], 6.86 µM (active); in assay [4], 7.7 µM (active).

Consider `Cc1c(Nc2ncccc2C(=O)O)cccc1C(F)(F)F`, for which the Potency entry in assay [1], in assay [2] and in assay [4] was “inactive” each time.

In the case of `O=C(/C=C/c1ccccc1)NCCO`, in assay [2], the Potency is 5.49 µM (active).

For `NCCCCC(=O)O`, in the assay with Papain (Carica papaya), the Potency result was “inactive”.

For `O=[N+]([O-])c1ccc(CNc2nc(NCc3cccc(C(F)(F)F)c3)nc3nc[nH]c23)cc1`, the Potency in assay [2] is 1.07 µM (active). In addition, the Potency entry with Papain (Carica papaya) was “inactive”.

For `NCCSSCCN`, the Potency entry in the assay with Papain (Carica papaya) was “inactive”.

In the case of `COC(=O)c1nc(Cl)c(Cl)nc1N`, the Potency entry in assay [1] and in assay [2] was “inactive” each time. The figures for the Potency in assay [3] and in assay [4] were 0.0596 µM (active) and 0.0376 µM (active), respectively.

As for `O=C1NC(O)=NC1(c1ccccc1)c1ccccc1`, the Potency entry (in assay [1]; with Papain (Carica papaya)) was “inactive” each time.

On to `O=C(Nc1ccc2c(c1)CCN(Cc1ncn[nH]1)C2)c1ccccc1-c1ccc(C(F)(F)F)cc1`, for which the Potency in assay [1] is 0.12 µM (active); in assay [2], 10.7 µM (active). The Potency entry (with Papain (Carica papaya); in assay [3]) was “inactive” throughout.

With `CS(=O)(=O)c1ccc(-n2nc(C(F)(F)F)cc2-c2ccc(F)cc2)cc1`, the Potency in assay [1] is 9.52 µM (active); in assay [2] it was 3.38 µM (active). Further, the Potency result (with Papain (Carica papaya); in assay [3]; in assay [4]) was “inactive” each time.

For `O=c1[nH]c2ccccc2n1CCCN1CCN(C(c2ccccc2)c2ccccc2)CC1`, the values for the Potency in assay [1], in assay [3] and in assay [4] were 0.055 µM (active), 23.7 µM (active) and 23.7 µM (active), respectively.

As to `OCC1O[C@H](O)C(Cl)C(O)C1O` (stereo not given in full), the Potency result with Papain (Carica papaya) is “inactive”.

Consider `Cn1ncc(S(=O)(=O)Cc2ccccc2)c(Br)c1=O`, for which the Potency entry with Papain (Carica papaya) is “inactive”.

With `CCCCC1C(=O)N(c2ccccc2)N(c2ccc(O)cc2)C1=O` (stereo not given), the Potency was 8.71 µM (active) in assay [2], 0.531 µM (active) in assay [3] and 0.531 µM (active) in assay [4].

For `O=C(O)c1ccccc1Nc1cccc(C(F)(F)F)c1`, the Potency entry in assay [1], in assay [2], in assay [4], in assay [6] and in assay [7] was “inactive” throughout.

For `Brc1cc2c(cc1[C@H]1Nc3ccccc3[C@H]3C=CC[C@H]31)OCO2`, in the assay with Papain (Carica papaya), the Potency entry was “inactive”.

In the case of `N.N.N.N.N.N.N.N.N.N.N.N.N.N.O.O.[Ru+4].[Ru+5].[Ru+5]`, the Potency result with Papain (Carica papaya) is “inactive”. The Potency in assay [5] was 27.4 µM (active).

Regarding `COc1cc(SC)ccc1C(=O)N1CCC(Cc2ccccc2)CC1`, the Potency entry in the assay with Papain (Carica papaya) was “inactive”.

As to `CCOC(=O)N1CCN(/[N+]([O-])=N/Oc2ccc([N+](=O)[O-])cc2[N+](=O)[O-])CC1`, the Potency result with Papain (Carica papaya) was “inactive”. Moreover, the Potency is 7.42 µM (active) in assay [3] and 5.9 µM (active) in assay [4].

For the compound `O=C(/C=C/c1ccc(O)cc1)c1ccc(O)cc1O`, in the assay with Papain (Carica papaya), the Potency entry was “inactive”. Besides, the Potency in assay [3] was 8.33 µM (active); in assay [4], 5.25 µM (active).

With `O=c1[nH]c2cc(C(F)(F)F)ccc2n1-c1cc(C(F)(F)F)ccc1O`, in the assay with Papain (Carica papaya), the Potency result was “inactive”.

As to `Nc1nc2ccc(Cl)cc2n2c(-c3ccccc3)nnc12`, in the assay with Papain (Carica papaya), the Potency result is “inactive”.

With `S=c1[nH]c(-c2ccccc2)cn1-c1ccccc1`, in the assay with Papain (Carica papaya), the Potency result was “inactive”.

For the compound `NS(=O)(=O)C#Cc1ccccc1`, in the assay with Papain (Carica papaya), the Potency entry is “inactive”.

`Fc1cccc(/C=N/N=C/c2cccc(F)c2)c1`: in the assay with Papain (Carica papaya), the Potency entry is “inactive”.

Consider `Oc1cc(O)cc(/C=C/c2ccc(O)c(O)c2)c1`, for which the Potency with Papain (Carica papaya) is 22.4 µM (active); in assay [3], 6.51 µM (active); in assay [4], 7.31 µM (active).

On to `O=C1NC(=O)/C(=C/c2ccc3nccnc3c2)S1`, for which the Potency result (in the assay with Papain (Carica papaya); in assay [3]) was “inactive” in each case.

Take `COc1cc(C(O)CO)ccc1OS(=O)(=O)O` (stereo not given): the Potency entry with Papain (Carica papaya) is “inactive”.

For the compound `CCCN(CC1CC1)c1nc(C)nc(Nc2c(Cl)cc(Cl)cc2Cl)c1Cl`, the Potency entry in the assay with Papain (Carica papaya) was “inactive”.

For the compound `O=C(Nc1ccccc1)c1cc([N+](=O)[O-])ccc1Cl`, in the assay with Papain (Carica papaya), the Potency result is “inactive”.
